# Assay results reported in PubChem BioAssay AID624405 (Broad Institute, 2012).
# The whole screen tested about 1,900 compounds, of which about 250 (13%) were called active. Inconclusive results (about 4%) are left out. Only a sample is shown. Results with a measured potency or affinity are listed apart. Values without a mark were called inactive.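 How the source made its calls: active means fitted curve reaches 40% rescue activity at or below the top valid dose, in every test run; inconclusive means test runs disagree, some active and some inactive; inactive means every run misses the threshold or moves the wrong way.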
# Test: rescue of simvastatin-induced ATP loss – cell-based, C2C12 myotubes, ATP luminescence, cherry pick, dose response (AID 624405);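 further: myotubes are challenged with simvastatin at 10 µM to lower ATP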
# Settings: 48 h, scaled: DMSO wells 0, geranylgeraniol wells 100; series mostly up to 19.5 µM; rescue activity (ATP increase): at the top concentration
row,SMILES,rescue activity (ATP increase)
1,CN1C(=O)c2cc(NC(=O)c3ccc(F)c(F)c3)ccc2OC[C@H]2O[C@@H](CC(=O)Nc3ccc4c(c3)COC4)CC[C@@H]21,26% [at 10 µM]
2,CCSc1nc2sc3c(c2c(=O)n1-c1ccc(OC)cc1)CCN(C)C3,40.1%
3,COCCNC(=O)c1nn(-c2cc(OC)cc(OC)c2)c(=O)c2ccccc12,0.939%
4,COc1ccc(S(=O)(=O)N(CC(C)C)CC(C)C)c2cccnc12,9.83%
5,Cc1cccc(NC(=O)COc2ccc3oc4c(c3c2)CCCC4)n1,31.6%
6,CO[C@H]1CC[C@@H]2CCOc3ccc(C#N)cc3C(=O)N(C)C[C@@H](OC)[C@@H](C)C(=O)N(C)C[C@H]1O2,40.2%
7,C[C@@H]1CN([C@H](C)CO)C(=O)c2cc(NS(=O)(=O)c3cccs3)ccc2O[C@@H](C)CCCCO[C@@H]1CN(C)Cc1ccc(C(F)(F)F)cc1,-13.6%
8,O=C(CSc1nnnn1-c1cccc2c1CCCC2)N1CCCCC1,5.11%
9,Cc1ccc(NC(=O)c2cccc(OCc3c(C)noc3C)c2)cc1,-87%
10,COCCNC(=O)Nc1ccc2nc(-c3cccs3)c(-c3cccs3)nc2c1,-64.5%
11,COc1ccc(NC(=O)CSc2nccc(C)n2)cc1,8.89%
12,O=C(CSc1nnc(CNc2ccc(F)cc2)n1Cc1ccccc1)N1CCOCC1,-5.13%
13,Cc1ccc(NC(=O)CCNS(=O)(=O)c2ccc3[nH]c(=O)oc3c2)cc1F,-26.9%
14,C[C@@H]1CN([C@H](C)CO)C(=O)c2cc(C#CC3CCCCC3)cnc2O[C@H]1CN(C)C(=O)C1CCCCC1,-2.93%
15,CCOC(=O)c1cccc(NC(=O)C2CCCO2)c1 (centres undefined),8.93%
16,Cc1ccc(C2C=C(c3ccccc3OC(F)F)Nc3ncnn32)cc1 (centres undefined),19.5%
17,CNC(=O)CC(=O)Nc1ccccc1C(=O)O,13%
18,O=c1c2c3c(sc2nc2n1CCCS2)CCCC3,44.9%
19,C=CCOC(=O)c1ccc(-n2cncn2)nc1,-9.68%
20,CCC(C(=O)Nc1ccccc1-c1ccccc1)c1ccccc1 (centres undefined),1.13%
21,CCOCCc1nnc(NC(=O)C(CC)c2ccccc2)s1 (centres undefined),-0.751%
22,C[C@@H]1CN([C@@H](C)CO)C(=O)Cc2cc(NS(=O)(=O)c3ccc(F)cc3)ccc2O[C@H]1CN(C)Cc1ccc(-c2ccccc2)cc1,29.3%
23,C[C@H]1CN([C@@H](C)CO)C(=O)Cc2cc(NS(=O)(=O)c3cn(C)cn3)ccc2O[C@@H]1CN(C)Cc1ccc(-c2ccccc2)cc1,36.4%
24,Cc1ccc(S(=O)(=O)Nc2ccc3c(c2)CC(=O)N([C@H](C)CO)C[C@@H](C)[C@H](CN(C)Cc2ccc(-c4ccccc4)cc2)O3)cc1,12.2%
25,COc1ccc(CN(C)C[C@@H]2Oc3ccc(NS(=O)(=O)c4ccc(C)cc4)cc3CC(=O)N([C@H](C)CO)C[C@H]2C)cc1,16%
26,Cc1ccc(S(=O)(=O)Nc2ccc3c(c2)CC(=O)N([C@@H](C)CO)C[C@@H](C)[C@H](CN(C)Cc2ccc(Oc4ccccc4)cc2)O3)cc1,22.7%
27,C[C@@H]1CN([C@H](C)CO)C(=O)Cc2cc(NS(=O)(=O)c3cccs3)ccc2O[C@@H]1CN(C)Cc1ccc(-c2ccccc2)cc1,40.7%
28,COc1ccc(CN(C)C[C@H]2Oc3ccc(NS(=O)(=O)c4ccccc4)cc3CC(=O)N([C@@H](C)CO)C[C@@H]2C)cc1,22.6% [at 21 µM]
29,COc1ccc(S(=O)(=O)Nc2ccc3c(c2)CC(=O)N([C@H](C)CO)C[C@@H](C)[C@H](CN(C)Cc2ccccc2)O3)cc1,25.7% [at 21 µM]
